Compound activity as filed in PubChem.
This is one part of a sample in which hits are shown more often than they occur.
Anaer choline gr: growth inhibitors of anaerobic choline-fed gram-negatives, minimal medium, absorbance. Gram-negative bacterium anaerobic choline minimal medium; stronger effect = lower value. calls only. 0.2% of 55,000 active; call rule not given here
Of the large screens only hits and unclear results are named; the others gave an inactive call; ! = repeats disagree.

COc1ccc(C2CC(=O)C3=C(C2)Nc2onc(C)c2C3c2ccccc2F)cc1OC (configuration not stated)	none
O=[N+]([O-])c1ccc2c(c1)S(=O)(=O)C=C2	Anaer choline gr active!
O=C(Nc1ccc(S(=O)(=O)NCCc2ccccc2)cc1)C1c2ccccc2Oc2ccccc21	none
CC(C)c1nnc(-c2ccc(S(=O)(=O)N3CCCC3)o2)o1	none
CCCNC(=O)c1ccc(Nc2ccc(-c3cccc(C)c3)nn2)cc1	none
Cc1cc(N2CCN(C)CC2)nc2ccc(NC(=O)NCCc3ccccc3)cc12	none
Cc1[nH]c(C)c(S(=O)(=O)N2CCC(C(=O)Nc3ccc(F)cc3)CC2)c1C(=O)N1CCCC1	Anaer choline gr active
Cc1[nH]c(C)c(S(=O)(=O)N2CCC(C(=O)Nc3ccc(F)c(Cl)c3)CC2)c1C(=O)N1CCCC1	none
Cc1cc(N2CCCC2)nc(N2CCN(S(=O)(=O)c3ccc(Br)cc3)CC2)n1	Anaer choline gr active
CCOc1c(Cl)cc(CNCCNC(=O)c2nonc2N)cc1OC	none
CCCNC(=O)Nc1ccc(-c2noc(C3CC(=O)N(c4cccc(Cl)c4)C3)n2)cc1 (configuration not stated)	none
Cc1ccc(C2Nc3ccccc3-n3cc4c(=O)n(C)c(=O)n(C)c4c32)c(O)c1 (configuration not stated)	Anaer choline gr active
CCOc1cccc(C2Nc3ccccc3-n3cc4c(=O)n(C)c(=O)n(C)c4c32)c1O (configuration not stated)	none
Cc1cc(N2CCN(C)CC2)nc(N2CCN(S(=O)(=O)c3ccc(Br)cc3)CC2)n1	none
CCC(C)NC(=O)CSc1nnc2c3ccccc3nc(-c3ccccc3)n12 (configuration not stated)	none
CC(C)c1ccc(-c2noc(SCC(=O)NCC3CCCO3)n2)cc1 (configuration not stated)	Anaer choline gr active
CCCn1c(=O)c2sccc2n2c(SCC(=O)Nc3cc(Cl)ccc3OC)nnc12	none
O=S(=O)(c1ccc(Br)cc1)N1CCN(c2ccc(N3CCCC3)nn2)CC1	none
CC(C)c1nnc(-c2ccc(S(=O)(=O)N3CCN(C(C)C)CC3)o2)o1	none
COc1cccc(C2Nc3ccccc3-n3cc4c(=O)n(C)c(=O)n(C)c4c32)c1OC (configuration not stated)	none
CCc1ccc(NC(=O)Nc2c(-c3ccccc3)[nH]c3ccccc23)cc1	Anaer choline gr active
COc1cc2c(=O)n(Cc3ccc(C(=O)NC(C)C)cc3)c(=O)n(CC(=O)NC3CCCC3)c2cc1OC	none
CCC(C)NC(=O)Nc1cc2c(cc1N1CCOCC1)n(C)c(=O)n2C (configuration not stated)	none
Cc1cccc(NC(=NCc2ccncc2)NC(=O)c2ccc3c(c2)OCO3)c1	Anaer choline gr active
O=C1C(=O)N(C2CCN(C(=O)c3ccccc3Cl)CC2)CCN1Cc1ccccc1	none
O=C1Nc2ccccc2C1Cc1ccc(Cl)cc1 (configuration not stated)	Anaer choline gr active
CCN(CC)CCCNC(=O)CCCN1C(=O)c2cccnc2Oc2ccc(Cl)cc21	none
Cc1nnc2sc(-c3cccc(Cl)c3)nn12	none
CCc1ccccc1NC(=O)CN(C)S(=O)(=O)c1ccc2nc(-c3ccccc3)[nH]c2c1	none
Cc1[nH]c(C)c(S(=O)(=O)N2CCC(C(=O)N3CCN(C4CCCCC4)CC3)CC2)c1C(=O)N1CCCCC1	none
O=C(NCCN1CCc2ccccc2C1)Nc1ccc(F)cc1F	none
CC(C)c1ccc(-c2noc(SCC(=O)Nc3ccccc3Cl)n2)cc1	none
Cn1c(=O)c2cn3c(c2n(C)c1=O)C(c1ccc(O)c(O)c1)Nc1ccccc1-3 (configuration not stated)	none
Cc1[nH]c(C)c(S(=O)(=O)N2CCC(C(=O)Nc3ccc(Cl)cc3)CC2)c1C(=O)N1CCCC1	none
CN(C(=O)Cc1csc(NC(=O)Nc2cccc(Cl)c2)n1)c1ccccc1	none
Cc1ccc(NC(=O)CSc2nc(-c3ccc(C(C)C)cc3)no2)cc1	none
CC(Sc1nnc(-c2ccncc2)o1)C(=O)Nc1ccc2c(c1)OCCO2 (configuration not stated)	none
COC(=O)c1cccc(NC(=NCc2ccncc2)NC(=O)c2ccc3c(c2)OCO3)c1	none
O=C(CCCn1nnc2cc(S(=O)(=O)N3CCCC3)ccc21)NCc1cccc(Cl)c1	none
CCCCN(C)c1ccc(NC(=O)C2CCC2)c(C(=O)O)c1	none
O=C(CSc1nnc(-c2ccncc2)o1)Nc1ccc2c(c1)OCO2	Anaer choline gr active
Cn1c(=O)c2ccc(C(=O)NC3CCCCC3)cc2n2c(SCC(=O)NC3CCCC3)nnc12	none
Cc1[nH]c(C)c(S(=O)(=O)N2CCC(C(=O)N3CCC(C)CC3)CC2)c1C(=O)N1CCCCC1	none
CC(C)(C)c1ccc(S(=O)(=O)/C=C/C#N)cc1	Anaer choline gr active
COc1cccc(C2Nc3ccccc3-n3c(-c4ccccc4)c4c(=O)n(C)c(=O)n(C)c4c32)c1O (configuration not stated)	none
COc1ccc(C2Nc3ccccc3-n3cc4c(=O)n(C)c(=O)n(C)c4c32)c(OC)c1 (configuration not stated)	Anaer choline gr active
CCOC(=O)c1nc2ccccc2nc1Nc1ccc(OC)cc1	none
O=C(NCCC1=CCCCC1)c1nc(-n2cnnc2)ccc1Br	none
O=C1NCCN1Cc1ccccc1Cl	none
CC(C)(C)c1ccc(S(=O)(=O)Nc2ccc(-c3nnc(-c4ccccc4)o3)cc2)cc1	none
O=C1Nc2ccccc2C1Cc1ccccc1F (configuration not stated)	none
COc1cc(Nc2cc(-n3nc(C)cc3C)ncn2)cc(OC)c1	none
Cc1cccc2c1cnn2C(=O)CCC(=O)N1CCc2ccccc2C1	none
O=C(CN1c2ccc(F)cc2-c2ccccc2S1(=O)=O)NCCC1=CCCCC1	none
COc1cc(CC2C(=O)Nc3ccccc32)cc(Cl)c1OC (configuration not stated)	none
Cn1c(=O)oc2cc(NC(=O)c3cccc(F)c3)ccc21	none
CCNC(=O)N1CCC2(C1)C(=O)N(C)c1ccccc12 (configuration not stated)	none
CCN(CC)CCCCN1c2ccccc2Oc2ccc(Cl)cc21	Anaer choline gr active
CCN1CCN(CCNC(=O)C2CCCN(C(=O)c3[nH]c(C)c(C(=O)OC(C)C)c3C)C2)CC1 (configuration not stated)	none
Cc1ccc(S(=O)(=O)C=CC#N)cc1	none
Cc1ccc(NC(=O)CSc2nnc(-c3ccncc3)o2)cc1Cl	none
CCc1cccc(NC(=O)CN(C)S(=O)(=O)c2ccc3nc(-c4ccccc4)[nH]c3c2)c1	none
Cc1[nH]c(C)c(S(=O)(=O)N2CCC(C(=O)N3CCN(C4CCCCC4)CC3)CC2)c1C(=O)N1CCCC1	Anaer choline gr active
CC(C)Oc1ccc(C(=O)Oc2cccc(-n3cnnn3)c2)cc1	none
COc1ccc(C(=O)NC(=NCc2ccncc2)Nc2ccccc2)cc1OC	none
CCOC(=O)c1[nH]c(C)c(CCC(=O)NCCN(C)C)c1C	none
O=C(c1cn(-c2cccc(Cl)c2)nn1)N1CCCCC1	none
CC(C)CN1CCN(S(=O)(=O)c2ccc(-c3nnc(C(C)C)o3)o2)CC1	Anaer choline gr active
CC(=O)NNC(=O)N1Cc2ccccc2Oc2ccc(Cl)cc21	none
CCn1c(=O)c(=O)n(CC)c2cc(S(=O)(=O)c3ccc(F)cc3)c(N)cc21	none
Cc1noc(-c2cc(S(=O)(=O)NC3CCCC3)c(C)s2)c1C	none
O=C(c1cc2c(s1)CN(C1CC1)C2)N1CCN(C2CCCCC2)CC1	none
COc1ccc(NC(=O)Nc2c(-c3cccnc3)[nH]c3ccccc23)cc1	none
O=C1COc2cc(S(=O)(=O)NC3CC3)c(Cl)cc2N1Cc1noc(C2CC2)n1	none
CCc1ccc(-c2[nH]c3ccccc3c2NC(=O)Nc2cccc(C(=O)OC)c2)cc1	none
